Compounds with a hit are over-represented: about 7.4% of the library has one in this group of screens.
Rab9 promoter act: activators of Rab9 promoter. hit rate 2.8% among 320,000. Potency, µM (doses to about 9.22 µM), hits mostly activators. Huh7 Rab9 promoter-luciferase reporter, luminescence, 24 h. AID 485297; note: nearly all actives have a fitted effect of over 60% in size
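Huh7 reporter line, Rab9 promoter upstream of luciferase. Compound exposure 24 h at 37 °C in reduced-serum medium with 10% FBS. Read-out: luminescence.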
SMN2 splice enh: increases expression of the SMN2 splice variant; HEK293 SMN2-luciferase splicing reporter, luminescence, 30-36 h; Potency, µM (titrated, usually from 46.1 µM), hits mostly activators; hit rate 2.8% among 210,000; note: nearly all actives have a fitted effect of over 55% in size
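qHTS luciferase splicing reporter: luminescence rises when SMN2 exon 7 is included in transfected HEK293 cells. Compound exposure lasted 30-36 h at 37C, with 4.5 mM final sodium butyrate as control, followed by a ONE-Glo read.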
NPC1 promoter act: activates the NPC1 promoter; Huh7 NPC1 promoter luciferase reporter, 24 h; Potency, µM (doses to about 9.22 µM), actives largely listed as activators; hit rate 2.4% among 320,000; AID 485313; note: nearly all actives have a fitted effect of over 60% in size
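Luminescence read-out of NPC1 promoter-driven luciferase in stably transfected Huh7 cells; compounds delivered in DMSO and left 24 h at 37C, 5% CO2, qHTS titration format.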
FLuc modulator: firefly luciferase modulation, counter-screen for miR-21 project | P08659 | purified FLuc, Km substrates, luminescence inhibition | Potency, µM (highest dose often 57.5 µM), usual class: inhibitors | hit rate 6.9% among 360,000 | AID 588342; note: nearly all actives have a fitted effect of over 55% in size
Target sequence (P08659 whole entry, looked up): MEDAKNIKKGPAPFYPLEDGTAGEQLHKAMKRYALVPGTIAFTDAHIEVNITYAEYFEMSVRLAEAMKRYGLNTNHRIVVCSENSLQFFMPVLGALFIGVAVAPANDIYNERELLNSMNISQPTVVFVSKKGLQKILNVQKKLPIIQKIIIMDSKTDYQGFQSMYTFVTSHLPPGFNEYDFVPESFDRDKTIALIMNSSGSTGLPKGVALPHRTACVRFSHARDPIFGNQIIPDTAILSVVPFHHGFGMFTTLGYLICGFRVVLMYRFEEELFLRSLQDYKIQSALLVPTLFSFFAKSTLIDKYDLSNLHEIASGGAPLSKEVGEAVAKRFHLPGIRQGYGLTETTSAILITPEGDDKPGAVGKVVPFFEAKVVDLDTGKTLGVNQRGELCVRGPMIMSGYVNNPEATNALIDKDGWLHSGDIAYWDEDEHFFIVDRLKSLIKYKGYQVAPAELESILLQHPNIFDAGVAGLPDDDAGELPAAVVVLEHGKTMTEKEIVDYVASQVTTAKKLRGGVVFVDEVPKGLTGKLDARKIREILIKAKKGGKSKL
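Biochemical qHTS of compounds, final roughly 60 µM downward over six points, against 10 nM purified firefly luciferase using Km concentrations of substrates (10 uM D-luciferin, 10 uM ATP) in Tris acetate pH 7.5 buffer; luminescence output.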
ELG1 genotox: inducers of genotoxicity in HEK293T ELG1-luciferase cells; AID 504466; HEK293T ELG1-luciferase reporter, luminescence, 16 h; Potency, µM (titrated, usually from 46 µM), actives largely listed as activators; hit rate 1.3% among 330,000; note: nearly all actives have a fitted effect of over 60% in size
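Cells (2,000/well) expressing the ELG1-luciferase fusion are dosed by pin tool and kept 16 hr at 37 °C, 5% CO2. Signal comes from ONE-Glo luciferase reagent after 30 min at room temperature.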
Of the large screens only hits and unclear results are named; the others gave an inactive call. Calls come from the whole dose curve; as a rule, active = well fitted curve in the direction sought with a large enough effect; inconclusive = small, poorly fitted or top-dose-only effect, or another doubt; inactive = no such curve, though single readings can be large; an effect the other way counts as inactive or inconclusive.

O=C(NCCO)c1cc2c(s1)CCC2	none
Cc1ccc2c(Cl)c(C(=O)NCC3CCCO3)sc2c1 (stereo not given)	Rab9 promoter act 2.2µM, SMN2 splice enh 11µM, NPC1 promoter act 2µM, FLuc modulator 5.4µM, ELG1 genotox inconclusive
O=c1c(=O)n(-c2ccccc2)ccn1Cc1c(F)cccc1Cl	none (no result: Rab9 promoter act, SMN2 splice enh, NPC1 promoter act, ELG1 genotox)
CN1C(=O)c2ccc(C(=O)Nc3ccc4c(c3)OCO4)cc2C1=O	FLuc modulator 2.4µM, ELG1 genotox inconclusive (no result: SMN2 splice enh)
CCCS(=O)(=O)Nc1cc2c(cc1NCc1ccccc1)n(C)c(=O)n2C	SMN2 splice enh 5.6µM, FLuc modulator inconclusive (no result: Rab9 promoter act, NPC1 promoter act, ELG1 genotox)
O=C(Nc1cccc(-c2nc3ccccc3[nH]2)c1)c1c(F)cccc1F	FLuc modulator 12µM (no result: Rab9 promoter act, NPC1 promoter act, ELG1 genotox)
COc1cc(/C=C2\SC(=S)N(C(C(=O)O)c3ccccc3)C2=O)ccc1O (stereo not given)	FLuc modulator 19µM (no result: SMN2 splice enh)
O=C(/C=C/Nc1ccc(Br)cn1)c1cccc(OC(F)F)c1	Rab9 promoter act 2.2µM, NPC1 promoter act 2.8µM, FLuc modulator 2.7µM, ELG1 genotox inconclusive (no result: SMN2 splice enh)
Cn1cnc2c(=O)oc3ccc(S(=O)(=O)N4CCN(c5cccc(C(F)(F)F)c5)CC4)cc3c21	none (no result: Rab9 promoter act, SMN2 splice enh, NPC1 promoter act, ELG1 genotox)
CC(=O)N1CCN(c2ccc(NC(=O)c3ccc4c(c3)OCCO4)cc2Cl)CC1	FLuc modulator 6µM (no result: SMN2 splice enh)
Cc1cc(O)c(C2=Nc3ccccc3SC(c3ccc(Cl)cc3)C2)c(=O)o1 (stereo not given)	FLuc modulator 4.78µM, ELG1 genotox 7.31µM
COC(=O)CC1C(=O)NCCN1Cc1cn(-c2ccc(C)cc2)nc1-c1cccc(C)c1 (stereo not given)	FLuc modulator 16.9µM (no result: SMN2 splice enh)
COC(=O)c1ccc(NC(=O)CSc2ncc3c(n2)-c2cc(Cl)ccc2N(Cc2ccccc2)S3(=O)=O)cc1	none (no result: Rab9 promoter act, SMN2 splice enh, NPC1 promoter act, ELG1 genotox)
CCC(=O)Nc1ccc(-c2cc3ccccc3oc2=O)cc1	Rab9 promoter act inconclusive, SMN2 splice enh 8.9µM, NPC1 promoter act inconclusive, FLuc modulator 7.6µM, ELG1 genotox 3.7µM
O=C(Nc1nnc(C2CC2)s1)c1ccc(S(=O)(=O)c2ccccc2)cc1	none
Cc1ccc(NC(=O)[C@H](Cc2ccccc2)N2Cc3ccccc3C2=O)cc1	none (no result: Rab9 promoter act, NPC1 promoter act, ELG1 genotox)
COc1ccccc1NC(=O)c1ccccc1NC(=O)c1cc(Cl)ccc1NC(=O)c1ccco1	none
O=C(COC(=O)Cc1c(F)cccc1Cl)Nc1nnc(-c2ccccc2)o1	none (no result: SMN2 splice enh)
CN(CC(=O)Nc1ccccc1Br)C(=O)CNC(=O)c1ccc2c(c1)OCO2	none (no result: SMN2 splice enh)
CCOC(=O)C1CCN(c2nc(C)cc(C)c2C#N)CC1	none
COc1cccc(-c2nnc(-c3ccc(C(F)(F)F)cc3)o2)c1	Rab9 promoter act inconclusive, SMN2 splice enh 22µM, NPC1 promoter act inconclusive, FLuc modulator inconclusive, ELG1 genotox inconclusive
COc1ccc(-c2ccnc3c2c(=O)n(C)c(=O)n3C)cc1OC	none (no result: Rab9 promoter act, NPC1 promoter act, ELG1 genotox)
CC(C)(C)C(=O)NNC(=O)CCCOc1ccc(Cl)cc1Cl	none
CCOC(=O)CCN(c1ccccc1)S(=O)(=O)c1ccc2[nH]c(=O)ccc2c1	none (no result: Rab9 promoter act, SMN2 splice enh, NPC1 promoter act, ELG1 genotox)
Oc1c(C=Nc2ccccc2Cl)[nH]c2ccccc12	Rab9 promoter act 3.55µM, NPC1 promoter act 2.82µM, FLuc modulator inconclusive, ELG1 genotox inconclusive (no result: SMN2 splice enh)
COc1cccc(/C=N/Nc2nn3cnnc3c3ccccc23)c1O	none
CC(=O)c1cccc(NC(=O)NC2CCCCCCC2)c1	FLuc modulator 17µM (no result: SMN2 splice enh)
COc1ncccc1-c1nnn(-c2ccc(F)cc2)n1	Rab9 promoter act 4µM, NPC1 promoter act 2.8µM, FLuc modulator 5.4µM, ELG1 genotox 9.2µM (no result: SMN2 splice enh)
CCC1(c2ccc(F)cc2)NC(=O)N(CC(=O)N2CCN(S(=O)(=O)c3ccc(C)cc3)CC2)C1=O (stereo not given)	none (no result: SMN2 splice enh)
Cn1nccc1C(=O)Nc1ccn(C23CC4CC(CC(C4)C2)C3)n1	FLuc modulator 27µM, ELG1 genotox inconclusive
O=C(c1ccccc1)c1cnc(-c2ccc(Cl)cc2)s1	Rab9 promoter act 0.32µM, SMN2 splice enh inconclusive, NPC1 promoter act 0.35µM, FLuc modulator 0.34µM, ELG1 genotox 2.6µM
CCOc1ncccc1-c1nc(-c2cccs2)no1	FLuc modulator inconclusive (no result: SMN2 splice enh)
OCC(CO)(CO)N=Cc1c(O)ccc2ccccc12	none
CCCCNC(=O)CSc1nc2ccccc2nc1Cc1ccc(Cl)cc1	none (no result: Rab9 promoter act, SMN2 splice enh, NPC1 promoter act, ELG1 genotox)
CCc1nc(-c2cc3ccc(C)cc3[nH]c2=O)no1	Rab9 promoter act inconclusive, SMN2 splice enh inconclusive, FLuc modulator 15µM, ELG1 genotox inconclusive
CCn1c(=O)cc(OCC(=O)NCCCN2CCC(C)CC2)c2ccccc21	ELG1 genotox 16.4µM
Cn1cc2ccc(N)cc2n1	none (no result: SMN2 splice enh)
c1ccc(CCNc2nc3ccccc3s2)cc1	Rab9 promoter act inconclusive, NPC1 promoter act inconclusive, FLuc modulator 19µM, ELG1 genotox inconclusive
CN(C)c1ccc(C2C3=C(CCCC3=O)OC3=C2C(=O)CCC3)cc1	none
Cc1nc(N)sc1C(=O)N/N=C/c1ccccc1[N+](=O)[O-]	Rab9 promoter act 2µM, SMN2 splice enh 14µM, NPC1 promoter act 2.8µM
CCOc1ccc(C2C(C(=O)Nc3ccccc3OC)=C(C)Nc3c(C(=O)Nc4cccc(C)c4)cnn32)cc1 (stereo not given)	none (no result: Rab9 promoter act, SMN2 splice enh, NPC1 promoter act, ELG1 genotox)
CCOC(=O)CSc1nc(C)c2cc(OC)ccc2n1	FLuc modulator 24µM, ELG1 genotox inconclusive
COc1ccccc1NC(=O)Nc1ccc2c(c1)CCC2	Rab9 promoter act 2.5µM, NPC1 promoter act 2.5µM, FLuc modulator 3µM, ELG1 genotox 13µM (no result: SMN2 splice enh)
Cc1ccnc(N2CCCC(C(=O)Nc3ccc(C)c(C)c3)C2)n1 (stereo not given)	none (no result: SMN2 splice enh)
COc1ccc(-c2cn3nc(N4CCCC(C(=O)NCc5ccc(Cl)cc5)C4)sc3n2)cc1 (stereo not given)	FLuc modulator 12µM (no result: Rab9 promoter act, SMN2 splice enh, NPC1 promoter act, ELG1 genotox)

Screens (PubChem BioAssay)
